HPGD block: HPGD (human) dehydrogenase inhibition; purified HPGD, NADH fluorescence kinetic, PGE2 substrate; Potency, µM, without a hit: at the top dose activity change, negative = inhibition, usual class: inhibitors; hit rate 4.3% among 150,000; AID 894; active = well fitted inhibition curve with a large enough effect, not every such curve was filed as active; inconclusive = small, poorly fitted or top-dose-only effect, or another doubt; inactive = no such curve, though single readings can be large or run the other way; also: potency is read from the fitted curve at half-maximal effect
Target sequence (P15428 whole entry, looked up): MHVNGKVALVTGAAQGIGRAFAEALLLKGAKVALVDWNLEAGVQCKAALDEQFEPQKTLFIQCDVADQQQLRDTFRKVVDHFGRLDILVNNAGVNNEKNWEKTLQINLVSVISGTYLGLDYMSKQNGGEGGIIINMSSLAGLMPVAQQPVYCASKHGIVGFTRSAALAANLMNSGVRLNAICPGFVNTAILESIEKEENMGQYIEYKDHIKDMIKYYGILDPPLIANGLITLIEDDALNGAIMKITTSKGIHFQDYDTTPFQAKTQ
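NADH formation kinetics: reaction with 30 uM PGE2 and 1 mM NAD+ (final), 20 nM enzyme, Tris-HCl pH 8 with Tween 20, after 15 min compound preincubation at room temperature. Fluorescence change, last versus first of five reads.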
PNC assembly inh: blocks assembly of the perinucleolar compartment | PC3M PTB-GFP, PNC prevalence imaging, 16 h; stronger effect = lower value | activity change (PNC), negative = inhibition, % at 10 µM | hit rate 3.1% among 140,000;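 active = readout at or below -70, meaning at least 70% loss of cells showing the perinucleolar compartment, a nuclear body marking cancer cells; inconclusive = readout between -30 and a set limit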;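 also: plate controls were DMSO wells for no effect and camptothecin positive control wells for full effect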
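Compounds are pinned in duplicate onto adhered PC3M cells stably expressing GFP-tagged PTB and incubated 16 h at 37 C. Cells are then fixed, nuclei stained with Hoechst, and PNC-positive cells counted.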
ALDH1A1 block: inhibitors of human aldehyde dehydrogenase 1A1; AID 1030; hit rate 7.3% among 220,000; Potency, µM (highest dose often 75.3 µM), for inactives: top-dose activity, negative = inhibition, most hits filed as inhibitors; Purified ALDH1A1, NADH fluorescence, propionaldehyde substrate; active = well fitted inhibition curve with a large enough effect, not every such curve was filed as active; inconclusive = small, poorly fitted or top-dose-only effect, or another doubt; inactive = no such curve, though single readings can be large or run the other way;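 also: potency is read from the fitted curve at half-maximal effect; plate controls were no enzyme wells and a reference inhibitor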
Target sequence (P00352 whole entry, looked up): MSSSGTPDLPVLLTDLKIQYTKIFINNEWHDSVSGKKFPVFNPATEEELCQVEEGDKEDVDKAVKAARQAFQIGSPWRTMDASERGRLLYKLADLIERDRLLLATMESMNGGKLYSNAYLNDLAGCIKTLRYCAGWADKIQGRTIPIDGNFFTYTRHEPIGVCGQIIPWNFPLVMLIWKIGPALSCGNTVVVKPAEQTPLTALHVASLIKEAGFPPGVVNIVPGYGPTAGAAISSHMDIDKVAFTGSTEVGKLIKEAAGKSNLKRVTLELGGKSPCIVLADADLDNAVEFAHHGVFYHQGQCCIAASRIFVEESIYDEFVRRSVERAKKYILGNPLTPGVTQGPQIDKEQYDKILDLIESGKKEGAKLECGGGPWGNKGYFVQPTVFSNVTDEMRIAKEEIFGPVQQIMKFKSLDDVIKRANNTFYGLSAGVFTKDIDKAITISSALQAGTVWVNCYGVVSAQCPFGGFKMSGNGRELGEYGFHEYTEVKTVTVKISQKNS
IMPase Li inh: membrane-permeable IMPase blocker, potentiated with lithium; Potency, µM (titrated, usually from 59.4 µM), for inactives: at the highest dose activity, negative = IMPase inhibition, usual class: inhibitors; hit rate 0.35% among 210,000; CHO-M1 cells, IP1 TR-FRET (IP-One), carbachol + lithium;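 also: IP1 builds up when IMPase is blocked and the TR-FRET signal falls; potency is read from the fitted curve at half-maximal effect; plate controls were basal vehicle for no effect and high inhibitor control for full effect; nearly all actives have a fitted effect of over 50% in size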
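Test compounds were applied to CHO-M1 cells previously cultured for 16–30 h at 2000 per well. A small lithium amount accompanied them; after 30 min at 37C, IP1 was quantified by TR-FRET.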
IMPase cell inh: membrane-permeable compound that blocks inositol monophosphatase; P97697; 120,000 tested, under 10 active; inhibition (IP1 accumulation), % at 46.1 µM; CHO-M1 cells, IP1 accumulation, HTRF TR-FRET ratio; active = well fitted curve in the direction sought with a large enough effect in the signal ratio, not every such curve was filed as active; inconclusive = small, poorly fitted or top-dose-only effect, or a change in a side signal; inactive = no such curve, though single readings can be large or run the other way; the % refers to the signal ratio;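 also: cells stimulated with carbachol in lithium chloride buffer; plate controls were DMSO basal wells for no effect and reference inhibitor wells for full effect; higher means more IMPase inhibition seen as more IP1 and lower FRET ratio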
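Cellular IMPase inhibition is scored as a rise in cytosolic IP1, detected by competitive TR-FRET between d2-labelled IP1 and a europium anti-IP1 antibody. M1-expressing CHO cells were stimulated with carbachol for 30 min at 37C, with lithium (50 mM LiCl) present in the buffer.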
12-hLO inh: inhibitors of human 12-lipoxygenase (ALOX12); hit rate 0.12% among 150,000; Potency, µM (top dose mostly 57.1 µM), for the others: at the highest dose activity change, negative = inhibition, hits mostly inhibitors; P18054; purified 12-hLO, xylenol orange hydroperoxide absorbance; also: potency is read from the fitted curve at half-maximal effect; nearly all actives have a fitted effect of over 55% in size
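Purified human 12hLO (150 nM final) was preincubated with compounds for 15 min at room temperature in 25 mM Hepes pH 7.0, 0.01% Triton X-100, then reacted with 40 uM arachidonic acid for 30 min. Hydroperoxide was detected with ferrous iron/xylenol orange.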
An asterisk follows results filed as active; ? = inconclusive; nt = no result shown; [ ] = remark or other dose. In the library only some 11% were active in any assay of this set; here they are far more common. Unless noted, calls follow the shape of the dose curve; as a rule, active = well fitted curve in the direction sought with a large enough effect; inconclusive = small, poorly fitted or top-dose-only effect, or another doubt; inactive = no such curve, though single readings can be large; an effect the other way counts as inactive or inconclusive. Unless noted, % is scaled to controls: 0 for no effect and ±100 for the full control effect.

SMILES	HPGD block	PNC assembly inh	ALDH1A1 block	IMPase Li inh	IMPase cell inh	12-hLO inh
COc1ccc(CNC(=O)C(C)Sc2ccc(C)cc2)cc1 (stereo not drawn)	nt	nt	14µM*	-1%	nt	nt
CO/N=C/c1ccc(N2CCOCC2)c([N+](=O)[O-])c1	nt	nt	?	-2%	nt	nt
CCSC1=C(C#N)C(c2ccc(Cl)cc2)C2=C(CCCC2=O)N1 (stereo not drawn)	-15%	?	-9%	26%[38.3 µM]	-2	-18%
CCCCNC(=O)C1CCC(CNS(=O)(=O)c2ccc(C)cc2)CC1 (stereo not drawn)	nt	nt	10µM*	-1%	nt	nt
N#CC1=C2SCCN2C(=O)C(C#N)C12CCCCC2 (stereo not drawn)	nt	?	0.56µM*	nt	0	-1%
Cc1cccc2cc(C#N)c(SCC(=O)NCc3cccs3)nc12	-10%	-22	6%	7.9µM*	nt	-2%
COC(=O)c1sccc1NC(=O)c1c(-c2ccccc2)noc1C	-18%	-10	8.9µM*	4%	nt	0%
COc1ccc(-c2cc(C(F)(F)F)nc(SCC(=O)NCc3ccc(Cl)cc3)n2)cc1	nt	nt	nt	nt	12	nt
CCOC(=O)C1=C(C)NC(=S)NC1c1ccc(-c2ccc(Cl)cc2)o1 (stereo not drawn)	-10%	-30	4.5µM*	-4%	nt	?
NNC(=O)c1ccc(N2CCc3ccccc32)c([N+](=O)[O-])c1	nt	nt	1.6µM*	11%	nt	nt
CCOc1ccc(N2C(=O)C3C4C=CC(CC4)C3C2=O)c([N+](=O)[O-])c1 (stereo not drawn)	-21%	-10	28µM*	5%[38.3 µM]	2	-7%
CCC(=O)N1C(=O)CCN(C(C)=O)c2ccccc21	-3%	-94*	-8%	-9%	?	-2%
COc1ccccc1C(=O)Oc1ccc2c(c1)O/C(=C\c1ccncc1)C2=O	-27%	24	?	12%	-5	0%
C=C(C)CNC(=S)Nc1sc2c(c1C(=O)OCC)CC(C)(C)OC2	nt	-9	13µM*	nt	-22	-15%
Cc1cccc(N2CCN(CCNC(=O)Nc3ccc(Cl)cc3)CC2)c1C	nt	nt	nt	nt	7	nt
COC(=O)NC(c1ccccc1)C1(C(=O)OC)C(=O)Cc2ccccc21 (stereo not drawn)	-7%	nt	?	15%	nt	nt
Cc1sc2nc(SCC(=O)N3CCCCC3)[nH]c(=O)c2c1C	16µM*	-18	?	4%	10	2%
Cc1ccccc1NC(=O)c1csc2c1CCCC2	16µM*	22	?	34%	-5	17%
Cc1nc(NCCc2ccccc2F)c(C#N)c(C)c1[N+](=O)[O-]	-10%	?	14µM*	26%[38.3 µM]	-4[1.84 µM]	-1%
CCCOc1cccc(C(=O)Nc2ccc(-c3nc4ccccc4o3)cc2)c1	nt	nt	nt	nt	3	nt
CCOC(=O)N1CCN(CC(=O)Nc2ccc(Oc3ccccc3)cc2)CC1	-3%	-15	25µM*	14%[38.3 µM]	5	3%
CCCCCN1C(C(=O)c2ccccc2)=C(NC(=O)c2ccc(C)cc2)c2ccccc2S1(=O)=O	nt	nt	nt	nt	-8	nt
Cc1ccc2cc(CNC(C)C)c(=O)[nH]c2c1	-10%	12	?	-1%[38.3 µM]	3	-9%
CC(=O)c1ccc(NS(=O)(=O)c2ccc(C)cc2)cc1	?	?	-11%	21%[38.3 µM]	-4	0%
CC(=O)OC[C@@H]1O[C@H](C/C=N\OC[C@@H](C)[C@H](OCc2ccccc2)C(C)C)C=C[C@@H]1OC(C)=O	nt	nt	4%[13.5 µM]	nt	nt	nt
SMILES	HPGD block	PNC assembly inh	ALDH1A1 block	IMPase Li inh	IMPase cell inh	12-hLO inh
CCCn1c(-c2ccc(F)cc2)nc2c(NCCCCN(CC)CC)nc(C)nc21	?	nt	?	14%	nt	3%
S=c1ccss1	6.3µM*	nt	2.2µM*	1%	nt	-25%
Cc1[nH]n(-c2ccccc2)c(=O)c1C(c1cccc([N+](=O)[O-])c1)c1c(C)[nH]n(-c2ccccc2)c1=O	32µM*	-27	?	4%	nt	-3%
CN(Cc1ccccc1)C(=O)COC(=O)c1ccc(S(=O)(=O)N(C)C)cc1	nt	nt	1%	0%	nt	nt
COc1ccc(/C=C/C(=O)C2CC2)cc1Cn1nc(C)c([N+](=O)[O-])c1C	nt	nt	?	32%	nt	nt
C[C@H](C[C@H](N)C(=O)O)C(=O)O	-5%	nt	1%	9%	1	0%
CCCNC(=O)OC[C@@H]1O[C@H](CCO/N=C(\C)CCN2CCCc3nc(C)c(C)cc32)C=C[C@@H]1Oc1ccc(OC)cc1	nt	nt	0%[13.5 µM]	nt	nt	nt
COC(=O)c1ccccc1NC(=O)CSc1nc(O)cc(=O)n1C1CCCC1	nt	-89*	2%	nt	6	-4%
CCS(=O)(=O)N1CCN(c2ccc(C(=O)NC3C4CC5CC(C4)CC3C5)cc2[N+](=O)[O-])CC1 (stereo not drawn)	-1%	-13	7.1µM*	0%	-1	-2%
C[Si](C)(C/C=C/CC[C@H](O)C1=CCCCC1=O)c1ccccc1	-10%	nt	3%	20%	nt	0%
CC(=O)Nc1cccc(NC(=O)c2c(-c3ccccc3Cl)noc2C)c1	-4%	27	-3%	5%[38.3 µM]	13	5%
O=C(c1ccc2c(c1)OCCCO2)c1cccs1	14µM*	-29	-13%	-7%[38.3 µM]	5	-5%
CC(=O)Nc1cccc2ncccc12	2%	?	4%	-5%	-2	-1%
CCOc1ccc(C(C)=O)cc1N1C(=O)C2C3C=CC(O3)C2C1=O (stereo not drawn)	28µM*	6	22µM*	7%[38.3 µM]	1	0%
COc1cc(C2CC(=O)Oc3ccc(O)cc32)cc(OC)c1OC (stereo not drawn)	?	nt	?	14%	nt	-13%[0.00818 µM]
CCC(C)C1NC(=O)C(CCNCS(=O)(=O)O)NC(=O)C(NC(=O)C(CCNCS(=O)(=O)O)NC(=O)C(NC(=O)C(CCNCS(=O)(=O)O)NC(=O)CCCCC(C)C)C(C)O)CCNC(=O)C(C(C)O)NC(=O)C(CCNCS(=O)(=O)O)NC(=O)C(CCNCS(=O)(=O)O)NC(=O)C(C(C)CC)NC1=O (stereo not drawn)	-7%	nt	6%	-3%	nt	?
COCCn1c(SCC(=O)c2ccc3c(c2)OCCO3)nnc1C(C)C	-9%	6	10µM*	10%[38.3 µM]	3	1%
CC(NC(=S)Nc1ccc([N+](=O)[O-])cc1)c1ccncc1 (stereo not drawn)	nt	nt	20µM*	6%	nt	nt
CCOC(=O)c1ccc(N2Cc3ccccc3C2=N)cc1	-12%	?	11%	50%[38.3 µM]	19	7%

Screening results: PubChem BioAssay, National Center for Advancing Translational Sciences (NCATS)
